From PubChem BioAssay (EPA / NIEHS)
Activity calls are given as the source filed them. Rule for the calls: active = hit-call score of the fitted dose curve at least 0.9, where 1 is the maximum; inactive = score below 0.9.

Experiment: CCTE_Padilla_ZF_Score.Spine: CCTE's 144 Hour Post-fertilization zebrafish Assay Score for Spine Malformation, Padilla Lab (AID 2284407)
Outline: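 Spine malformation scored at 6 dpf by two independent blinded observers under stereomicroscope, after static sealed exposure from 6–8 hpf at 26C in Hanks' solution with rinse on 5 dpf. Positive-direction fit against DMSO control.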

Row | Structure (SMILES) | outcome
1 | OCC(F)(F)OC(F)(F)C(F)(F)OC(F)(F)C(F)(F)OC(F)(F)CO | inactive
2 | OCC(F)(F)OC(F)(F)C(F)(F)OC(F)(F)C(F)(F)OC(F)(F)F | inactive
3 | FC(F)(F)C(F)(C(F)(F)F)C(F)(F)C(F)(F)CC1CO1 (stereo not drawn) | inactive
4 | O=C(O)C(F)(F)C(F)(F)C(=O)O | inactive
5 | NC(=O)C(F)(F)C(F)(F)F | inactive
6 | COC(=O)C(F)(F)C(F)(F)OC(F)(C(F)(F)F)C(F)(F)OC(F)=C(F)F (stereo not drawn) | inactive
7 | O=S(=O)(F)C(F)(F)C(F)(F)C(F)(F)C(F)(F)C(F)(F)C(F)(F)C(F)(F)C(F)(F)F | inactive
8 | O=C(O)C(F)(F)OC(F)(F)C(F)(F)OC(F)(F)F | inactive
9 | O=C(O)C=CC(F)(C(F)(F)F)C(F)(F)F | inactive
10 | CC(O)C(F)(F)C(F)(F)F (stereo not drawn) | inactive
11 | O=C(O)C(F)(F)OC(F)(F)C(F)(F)OC(F)(F)C(=O)O | inactive
12 | OCC(F)(F)OC(F)(F)C(F)(F)OC(F)(F)CO | inactive
13 | O=C(O)C(F)(OC(F)(F)C(F)(F)C(F)(F)F)C(F)(F)F (stereo not drawn) | inactive
14 | C=CC(=O)OCC(F)(F)C(F)F | inactive

Experiment: CCTE_Padilla_ZF_Score.Swim_bladder: CCTE's 144 Hour Post-fertilization zebrafish Assay Score for Swim Bladder Malformation, Padilla Lab (AID 2284408)
Outline: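 Swim bladder inflation scored at 6 dpf by two blinded observers under a stereo microscope. Exposure ran from 6–8 hpf in sealed wells of 10% Hanks' at 26C, with rinsing at 5 dpf; DMSO served as baseline.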

Row | Structure (SMILES) | outcome | AC50
15 | OCC(F)(F)OC(F)(F)C(F)(F)OC(F)(F)C(F)(F)OC(F)(F)CO | inactive | –
16 | OCC(F)(F)OC(F)(F)C(F)(F)OC(F)(F)C(F)(F)OC(F)(F)F | – | 27.5 µM (active)
17 | FC(F)(F)C(F)(C(F)(F)F)C(F)(F)C(F)(F)CC1CO1 (stereo not drawn) | inactive | –
18 | O=C(O)C(F)(F)C(F)(F)C(=O)O | inactive | –
19 | NC(=O)C(F)(F)C(F)(F)F | inactive | –
20 | COC(=O)C(F)(F)C(F)(F)OC(F)(C(F)(F)F)C(F)(F)OC(F)=C(F)F (stereo not drawn) | inactive | –
21 | O=S(=O)(F)C(F)(F)C(F)(F)C(F)(F)C(F)(F)C(F)(F)C(F)(F)C(F)(F)C(F)(F)F | inactive | –
22 | O=C(O)C(F)(F)OC(F)(F)C(F)(F)OC(F)(F)F | inactive | –
23 | O=C(O)C=CC(F)(C(F)(F)F)C(F)(F)F | inactive | –
24 | CC(O)C(F)(F)C(F)(F)F (stereo not drawn) | inactive | –
25 | O=C(O)C(F)(F)OC(F)(F)C(F)(F)OC(F)(F)C(=O)O | inactive | –
26 | OCC(F)(F)OC(F)(F)C(F)(F)OC(F)(F)CO | inactive | –
27 | O=C(O)C(F)(OC(F)(F)C(F)(F)C(F)(F)F)C(F)(F)F (stereo not drawn) | inactive | –
28 | C=CC(=O)OCC(F)(F)C(F)F | inactive | –
